SMARCA2 act – SMARCA2 (BRM) function activators, primary screen, cell-based, luminescence, high throughput. activation, % at 9.1 µM. 370,000 tested, 1% active. MG213 cells, MMTV-luciferase reporter, dexamethasone, overnight; in the data active = activation above about 7.8%
NadD inh – inhibitors of S. aureus NadD, primary screen, biochemical, colorimetric, uHTS; Nicotinate-nucleotide adenylyltransferase NadD (Staphylococcus aureus N315); purified NadD enzyme, colorimetric absorbance read-out; inhibition, % at 20 µM; 360,000 tested, 0.78% active; AID 602399, 2012; in the data active = inhibition above about 26%
SKN-1 inh – suppressors of acrylamide-induced Pgst-4::GFP reporter in worms, primary screen, SKN-1 inhibitor project, whole organism, uHTS, GFP/RFP fluorescence ratio, strain VP596; C. elegans VP596 Pgst-4::GFP/RFP ratio, 24 h; 360,000 tested, 0.49% active; inhibition, % at 21.8 µM;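 active = interference check ratio from 0.5 to 1.5 plus GFP to RFP signal ratio inhibition reaching or exceeding a fixed threshold, cut at about 30% in these data, passing the limit was not always enough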
esBAF inh – Bmi1 luciferase reporter increase in mESCs, primary screen, esBAF inhibitor project, mouse ES cells, Bmi1 luciferase knock-in, single point | 24 h; 100% = twice the neutral-well signal | reporter increase, % at 12.5 µM | 350,000 tested, 2% active | AID 602393, 2012; in the data active = activation above about 40%;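 note: a rise in the Bmi1 reporter signal indicates esBAF inhibition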
NR3A LBD binder – binders of NR3A ligand-binding domain, primary screen, biophysical, differential scanning fluorimetry, uHTS; NR3A LBD differential scanning fluorimetry, Tm shift; 0% = protein alone, 100% = glycine-bound protein; 340,000 tested, 2.5% active; Tm shift relative to glycine control, % at 25 µM;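 active = melting temperature shift of at least 10% of the positive control shift, at one fixed dose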
Vif inh – HIV Vif self-association inhibitors, primary screen, imaging, HEK293T, single point. HEK293T cells, Vif self-association by quenched fluorescence, 24 h. inhibition, % at 7.49 µM. 340,000 tested, 0.35% active; in the data active = inhibition above about 50%, passing the limit was not always enough
Numbers stand for hits; . = inactive; / = no result shown. Shown are actives, neighbours in structure and some others; about 5.2% of the full set was active somewhere.

SMILES	SMARCA2 act	NadD inh	SKN-1 inh	esBAF inh	NR3A LBD binder	Vif inh
Cc1ccc(O)c(NC(=O)c2cc(-c3ccccc3Cl)on2)c1	.	.	.	52	.	.
C[C@@H]1CN([C@H](C)CO)S(=O)(=O)c2ccc(C#Cc3ccc(F)cc3)cc2O[C@H]1CN(C)C(=O)CN(C)C	/	/	/	.	/	/
CC(=O)Nc1ccc(C(=O)c2ccccc2)cc1	.	.	.	.	12.7	/
CCOC(=O)C1CCN(S(=O)(=O)c2cccc(-c3cn4cc(C)ccc4n3)c2)CC1	.	.	.	.	.	64
CCCCn1c(SCC(=O)Nc2ccc(NC(C)=O)cc2)nc2ccccc2c1=O	.	.	.	.	33	.
Cc1cc(NC(=O)c2ccc(-c3ccccc3F)o2)no1	.	.	.	/	.	.
COc1ccc(N2C(=O)c3cccc4c(N(C)CCO)ccc(c34)C2=O)cc1	.	.	.	43	.	/
N#Cc1ccc(-c2ccc3c(c2)[C@H]2[C@H](CCN2S(=O)(=O)c2ccccc2F)[C@H](CO)N3)cc1	/	/	/	.	/	/
COC(=O)c1ccccc1-c1ccc(C(c2c(C)[nH][nH]c2=O)c2c(C)[nH][nH]c2=O)o1	7.9	.	.	/	.	.
COC(=O)C1CCN(C(c2ccc(OC)c(OC)c2)c2sc3nc(C)nn3c2O)CC1 (stereo unspecified)	.	.	.	.	12.8	.
Cc1c(C(=O)NC2CCCCC2)oc2ccc(F)cc12	.	.	.	43	.	.
CCc1ccc(OCC(=O)O/N=C(\N)c2ccccn2)cc1	.	.	.	/	.	.
Cc1ccc(NC(=O)Nc2ccc3c(c2)C(=O)N(C)[C@H]2CC[C@H](CC(=O)O)O[C@@H]2CO3)cc1	/	/	/	.	/	/
COc1ccc(NC(=O)Nc2ccc3c(c2)C(=O)N([C@H](C)CO)C[C@H](C)[C@H](CN(C)S(=O)(=O)c2cccs2)OCCCC[C@H](C)O3)cc1	/	/	/	.	/	/
COc1ccc(Nc2ccc(OC)cc2)cc1	.	.	.	/	.	.
Cc1nnc(SCC(=O)N2CCC(Cc3ccccc3)CC2)n(N)c1=O	.	.	.	.	11	/
CC(=O)c1c(NC(=O)c2ccccc2)[nH]c(-c2ccccc2)nc1=S	.	.	.	/	.	.
CC(C)CN(C(=O)COC(=O)CSc1ccccc1)c1c(N)n(Cc2ccccc2)c(=O)[nH]c1=O	.	.	.	/	.	50
O=C(N[C@H]1CC[C@H](CCNC(=O)C2CCC2)O[C@@H]1CO)c1ccncc1	/	/	/	.	/	/
CCOc1ccccc1-c1nc(-c2ccc(NC(=O)Cc3ccc(OC)cc3)cc2)no1	.	.	.	/	.	.
CC=Cc1ccc2n(c1=O)C[C@@H]1[C@@H](CO)[C@H](C(=O)NCc3ccccn3)[C@H]2N1CCC (mixture of isomers)	/	/	/	.	/	/
COc1ccc(NN=Nc2ccc([N+](=O)[O-])cc2)cc1	.	.	.	49	.	.
CCOC(=O)/C=C/[C@H]1CCc2cccc(Cl)c2O1	.	.	.	.	15	.
Cc1ccc(N=Cc2cc3c(cc2O)OC(N)=C(C#N)C3c2ccccc2)cc1 (stereo unspecified)	.	.	.	/	12	.
CCc1ccc(CN(C(=O)c2cc3ccccc3oc2=O)C2CCS(=O)(=O)C2)cc1 (stereo unspecified)	.	.	.	86	.	.
SMILES	SMARCA2 act	NadD inh	SKN-1 inh	esBAF inh	NR3A LBD binder	Vif inh
C[C@H]1CN([C@@H](C)CO)C(=O)c2cc(C#CC3CCCCC3)cnc2O[C@H]1CN(C)C(=O)NC1CCCC1	/	/	/	.	/	/
Cc1cccc2nc(-c3cccc(NC(=O)Cc4ccccc4)c3)cn12	13	.	.	/	.	.
Nc1ccc(C(=O)CC(=O)Nc2ccc(Cl)cc2)cc1	.	.	.	.	11.8	.
CO[C@H](CN(C)C(=O)c1ccccc1F)[C@@H](C)CN([C@@H](C)CO)S(=O)(=O)c1ccc(Cl)cc1	/	/	/	.	/	/
CC(C)NC(=O)Nc1ccc2c(c1)C(=O)N([C@@H](C)CO)C[C@H](C)[C@@H](CN(C)S(=O)(=O)c1cccs1)O2	/	/	/	.	/	/
CCCc1cc(C(=O)Nc2cc(Br)ccc2O)no1	.	.	.	56.6	.	.
CCC(=O)N1[C@H](CO)[C@H](c2ccc(-c3ccc(F)cc3)cc2)[C@@H]1CNC(C)=O	/	/	/	.	/	/
CN(CCNC(=O)CCCOc1cc(=O)n(C)c2ccccc12)Cc1ccccc1	.	.	.	/	.	.
CC(=O)N1c2ccc(S(=O)(=O)N3CCC(C(=O)NCc4ccc(Cl)cc4)CC3)cc2CC1C (stereo unspecified)	.	.	.	.	.	.
O=C(NC(NC(=S)Nc1ccc(Cl)cc1Cl)C(Cl)(Cl)Cl)c1cccc([N+](=O)[O-])c1 (stereo unspecified)	.	.	.	.	21	.
O=C(OCC(=O)c1c[nH]c2ccccc12)c1ccco1	.	.	.	.	.	.
CN(C)CCCNc1cc(C(C)(C)C)nc2c(-c3ccc(Cl)cc3)cnn12	.	.	41	/	.	.
CC1=NN(C(N)=S)C(=O)C1N=Nc1cccc(Cl)c1C (stereo unspecified)	.	.	.	51	.	.
CCN(CC)c1ccc(NC(=O)c2ccc(Br)o2)cc1	.	.	.	43.2	.	.
CCN1CCc2nc(N)sc2C1	.	.	.	/	.	.
CSc1cc(C)n(-c2ccccc2)c(=S)c1C(C)=O	.	.	.	.	12	.
CCCNC(=O)N[C@@H]1CC[C@@H](CC(=O)N2CCN(C)CC2)O[C@H]1CO	/	/	/	.	/	/
Nc1ccc(C(=O)Nc2nc3ccccc3s2)cc1	.	.	.	.	.	.
O=C1NC2(CCCCCC2)C(=O)N1Cc1ccc(Br)cc1	.	.	.	.	.	.
COc1ccc(Cn2c(C3CC3)nc3ccc(NC(=O)C4CC4)cc3c2=O)cc1	.	.	.	67	.	.
C/C=C/c1ccc2c(c1)O[C@@H](CN(C)C(=O)NC(C)C)[C@@H](C)CN([C@@H](C)CO)S2(=O)=O	/	/	/	.	/	/
C[C@H](CO)N1C[C@H](C)[C@@H](CN(C)S(=O)(=O)c2ccc(Cl)cc2)Oc2c(NC(=O)c3cnccn3)cccc2C1=O	/	/	/	.	/	/
Cc1cc(S(=O)(=O)NCc2ccccc2)ccc1OCC(=O)NCc1ccncc1	.	.	.	.	13	.
OC1CCN(c2c3c(nc4cc(-c5ccc(F)cc5)nn24)CCC3)CC1	.	.	.	.	.	/
Cc1ccc(C2CC2C(=O)NNC(=S)Nc2cccc(Cl)c2)cc1 (stereo unspecified)	.	.	.	.	11	.
